# Active and inactive are the calls of the source. Unless noted, how the calls were made is not given here.
# Key:
# [1] = A549 cell viability effects, profiling panel, calcein-AM fluorescence, 48 h, basal (AID 1162); conditions: higher = more signal; further: test concentration not given here
# [2] = adipocyte viability effects, profiling panel, cell-based, 3T3-L1 adipocytes, calcein-AM fluorescence, 48 h, basal (AID 1163); conditions: 3T3-L1 adipocytes viability, higher = more signal; further: test concentration not given here
# [3] = HepG2 cell viability effects, profiling panel, calcein-AM fluorescence, 48 h, basal (AID 1164); conditions: higher = more signal; further: test concentration not given here
# [4] = MM1S cell viability effects, profiling panel, calcein-AM fluorescence, 48 h, basal (AID 1165); conditions: higher = more signal;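 further: viability of MM1S multiple myeloma cells under basal unstimulated conditions; test concentration not given here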
# [5] = basal RPMI8226 viability, no added stimulus, profiling panel, cell-based, calcein-AM fluorescence, 48 h, PK04 Diversity Set (AID 1166); conditions: RPMI8226 myeloma viability, higher = more signal;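 further: cells grown under basal conditions without added stimulus; test concentration not given here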
# [6] = basal HepG2 mitochondrial membrane potential changes, profiling panel, cell-based, JC-1 fluorescence, 24 h, 100 nL compound (AID 1167); conditions: higher = more signal; further: test concentration not given here
# [7] = basal 3T3-L1 adipocyte mitochondrial potential changes, profiling panel, cell-based, JC-1 fluorescence, 3T3-L1 adipocytes, 24 h, 100 nL compound (AID 1168); conditions: JC-1 mitochondrial fluorescence, higher = more signal, called active from +8 up or from −8 down; further: test concentration not given here
# [8] = basal RPMI8226 mitochondrial membrane potential changes, profiling panel, cell-based, JC-1 fluorescence, 24 h, 100 nL compound (AID 1169); conditions: RPMI8226 myeloma, JC-1 mitochondrial potential fluorescence, higher = more signal; further: test concentration not given here
# [9] = basal MM1S mitochondrial membrane potential changes, profiling panel, cell-based, JC-1 fluorescence, 24 h, 100 nL compound (AID 1170); conditions: higher = more signal; further: test concentration not given here
# [10] = A549 lung cancer cell viability effects, profiling panel, resazurin fluorescence, 24 h, PK04 Diversity Set (AID 1171); conditions: higher = more signal, called active from +8 up or from −8 down; further: test concentration not given here
# [11] = HepG2 liver cancer cell viability effects, profiling panel, resazurin fluorescence, 24 h, PK04 Diversity Set (AID 1172); conditions: higher = more signal; further: test concentration not given here
# [12] = basal S. cerevisiae growth modulation, no modifier, primary screen, OD600, strain BY4716, 24 h, basal condition (AID 1173); conditions: OD600, 24 h, higher = more signal, called active from +8 up or from −8 down
# [13] = MM1S myeloma cell viability, profiling panel, resazurin fluorescence, basal, 24 h, PK04 Diversity Set (AID 1174); conditions: higher = more signal, called active from +8 up or from −8 down;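 further: MM1S multiple myeloma cell line; test concentration not given here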
# [14] = target: Dihydroorotate dehydrogenase (quinone), mitochondrial (Plasmodium falciparum (isolate 3D7)) (UniProt Q08210); test: PfDHODH enzyme inhibitors, primary screen, biochemical, C-terminal His tag, absorbance 600 nm (AID 1175); conditions: DCIP absorbance 600 nm, higher = more signal, called active from +8 up or from −8 down;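 further: recombinant parasite enzyme with a five histidine tag at its C terminus; test concentration not given here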
# Dihydroorotate dehydrogenase (quinone), mitochondrial (Plasmodium falciparum (isolate 3D7)), sequence (Q08210 whole entry, looked up): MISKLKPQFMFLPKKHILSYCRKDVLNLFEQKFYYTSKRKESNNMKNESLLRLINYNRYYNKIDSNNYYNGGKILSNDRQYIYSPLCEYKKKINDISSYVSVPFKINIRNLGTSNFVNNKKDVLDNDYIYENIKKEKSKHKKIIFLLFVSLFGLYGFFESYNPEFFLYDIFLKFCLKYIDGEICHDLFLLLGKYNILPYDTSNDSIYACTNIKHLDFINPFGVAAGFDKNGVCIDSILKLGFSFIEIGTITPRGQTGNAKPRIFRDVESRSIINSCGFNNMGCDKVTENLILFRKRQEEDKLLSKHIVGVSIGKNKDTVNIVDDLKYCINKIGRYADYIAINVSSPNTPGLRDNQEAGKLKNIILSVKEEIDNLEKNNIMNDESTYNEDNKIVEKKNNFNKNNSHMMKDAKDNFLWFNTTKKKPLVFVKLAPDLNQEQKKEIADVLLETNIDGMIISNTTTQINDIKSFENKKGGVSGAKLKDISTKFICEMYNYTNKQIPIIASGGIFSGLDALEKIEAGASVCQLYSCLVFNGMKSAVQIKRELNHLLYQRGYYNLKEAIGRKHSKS
# [15] = P. aeruginosa biofilm formation inhibitors, primary screen, strain PAO1, LB-PBS medium, absorbance 600 nm (AID 1176); further: test concentration not given here; conditions: P. aeruginosa PAO1 growth/biofilm, A600, 12 h; higher = more signal
# [16] = S. cerevisiae RM11-1a growth modifiers, primary screen, strain RM11-1a, OD600, basal, 24 h (AID 1177); conditions: OD600, 24 h, higher = more signal, called active from +8 up or from −8 down;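 further: cultures grown under basal conditions with no added stressor; test concentration not given here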
# [17] = E. coli acrAB mutant growth effects, primary screen, E. coli filamentation inducers, strain DRC39, OD650, 24 h (AID 1178); conditions: higher = more signal, called active from +8 up or from −8 down;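 further: growth measured as culture turbidity by optical density at 650 nm; test concentration not given here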
# [18] = E. coli acrAB mutant growth effects, primary screen, E. coli filamentation inducers, strain DRC39, OD650, 48 h (AID 1179);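 further: screen aims at cell division blockers that make cells filament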; conditions: E. coli DRC39 delta-acrAB growth, higher = more signal, called active from +8 up or from −8 down
# [19] = RPMI8226 myeloma cell viability, profiling panel, resazurin fluorescence, basal, 24 h, PK04 Diversity Set (AID 1180); conditions: higher = more signal;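 further: RPMI8826 multiple myeloma cell line at 5000 cells per well; test concentration not given here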
# [20] = target: E3 ubiquitin-protein ligase XIAP (Homo sapiens) (UniProt P98170); test: XIAP binders, primary screen, biophysical, small-molecule microarray, fluorescence 635 nm (AID 1181); conditions: small-molecule microarray binding, higher = more signal;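 further: score merges 667 nm emission and signal to noise over triplicate slides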
# E3 ubiquitin-protein ligase XIAP (Homo sapiens), sequence (P98170 whole entry, looked up): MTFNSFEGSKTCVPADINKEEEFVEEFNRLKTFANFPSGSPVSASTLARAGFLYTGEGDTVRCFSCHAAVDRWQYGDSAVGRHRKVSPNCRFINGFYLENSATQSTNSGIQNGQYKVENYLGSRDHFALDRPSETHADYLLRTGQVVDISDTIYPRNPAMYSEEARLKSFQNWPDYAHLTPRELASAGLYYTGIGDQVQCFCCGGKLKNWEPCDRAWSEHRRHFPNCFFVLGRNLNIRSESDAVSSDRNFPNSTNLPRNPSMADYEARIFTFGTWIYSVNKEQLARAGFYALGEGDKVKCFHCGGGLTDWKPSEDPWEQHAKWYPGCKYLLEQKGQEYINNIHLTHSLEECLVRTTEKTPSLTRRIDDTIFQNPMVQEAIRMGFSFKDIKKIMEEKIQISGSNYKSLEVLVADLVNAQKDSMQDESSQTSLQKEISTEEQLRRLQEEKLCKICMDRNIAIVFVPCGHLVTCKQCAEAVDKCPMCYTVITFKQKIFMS
Compound,z-score [1],z-score [2],z-score [3],z-score [4],z-score [5],z-score [6],z-score [7],z-score [8],z-score [9],z-score [10],z-score [11],z-score [12],z-score [13],composite z-score [14],z-score [15],z-score [16],z-score [17],z-score [18],z-score [19],composite z-score [20]
COC(=O)[C@@]1(Cc2ccc(OC)cc2)[C@H]2c3cc(C(=O)N(C)C)n(Cc4cc(F)c(F)c(F)c4)c3C[C@H]2CN1C(=O)c1ccccc1,-1.81,0.745,-0.909,-1.59,-2.93,3.22,-0.149 (inactive),-0.863,-0.971,-1.48 (inactive),-1.07,1.83 (inactive),-2.61 (inactive),-2.65 (inactive),4.06 (inactive),0.726 (inactive),-0.337 (inactive),-0.622 (inactive),-2.32,0.0957
O=C(CS)NCCCCCNC(=O)[C@@H]1C[C@@H]2C(=O)N3CCC[C@H]3C(=O)N2[C@@H]1c1ccc(O)cc1,0.644,-0.239,0.413,-0.96,0.125,-0.264,-0.155 (inactive),-0.282,0.684,-0.284 (inactive),-0.196,-0.419 (inactive),-0.0752 (inactive),0.252 (inactive),-0.102 (inactive),0.132 (inactive),-0.651 (inactive),-0.265 (inactive),-0.0255,-0.127
CN1C(=O)C2C=CC(C(O)c3cccc4ccccc34)N(NC(=O)OC(C)(C)C)C2C1=O (stereo not given),-0.927,-0.0679,-0.559,-0.248,-1.49,-2.24,-0.532 (inactive),0.219,0.437,-0.195 (inactive),-1.12,-3.8 (inactive),-0.776 (inactive),-0.878 (inactive),0.378 (inactive),-0.0808 (inactive),-0.555 (inactive),-0.403 (inactive),-0.693,0.156
C[C@@H]1ON(c2ccccc2)[C@H](c2ccccc2)[C@H]1C(=O)N1C(=O)OC[C@H]1Cc1ccccc1,-0.245,0.701,-0.0596,-1.4,-0.0681,1.38,0.00493 (inactive),-0.137,-0.645,1.38 (inactive),1.07,0.534 (inactive),0.962 (inactive),-0.255 (inactive),0.0238 (inactive),1.39 (inactive),0.884 (inactive),0.934 (inactive),0.852,-0.1
COCCOC(=O)N1C(=O)[C@@]2(c3cc(C#CC4(O)CCCCCC4)ccc31)[C@H](C(=O)NC[C@H](O)c1ccccc1)[C@H]1C(=O)O[C@H](c3ccccc3)[C@H](c3ccccc3)N1[C@@H]2c1ccc(OCCO)cc1,-0.248,0.504,-0.466,-1.16,-1.91,-1.64,1 (inactive),-1.01,-1.19,0.365 (inactive),1.49,0.385 (inactive),-0.909 (inactive),-1.38 (inactive),1.05 (inactive),2.73 (inactive),0.608 (inactive),0.187 (inactive),0.0705,0.643
CC(C)c1ccc(NN2C(C(O)c3cccs3)C=CC3C(=O)N(c4ccccc4)C(=O)C32)cc1 (stereo not given),-0.869,-0.986,-0.245,-0.639,-0.476,-2.91,-1.73 (inactive),0.183,0.491,-0.28 (inactive),-1.75,-2.27 (inactive),-1.73 (inactive),0.355 (inactive),0.835 (inactive),0.883 (inactive),-0.649 (inactive),-0.73 (inactive),-1.14,0.44
CO[C@H]1O[C@H](CO)[C@@H](OC(=O)c2ccc(Br)cc2)[C@@H]2OC(=O)[C@H](Cc3cccc(Br)c3)C/C=C/C[C@@H](Cc3cccc(Br)c3)C(=O)O[C@@H]12,-0.0692,1.09,-0.542,-1.82,-3.5,-3.52,-0.442 (inactive),0.229,-0.698,-0.932 (inactive),-0.673,-0.611 (inactive),-0.402 (inactive),-0.71 (inactive),0.566 (inactive),0.393 (inactive),0.198 (inactive),0.188 (inactive),-1.47,-0.0663
CCOC(=O)C[C@H]1[C@H](OC(=O)Cc2ccc3c(c2)OCO3)[C@@H](NC(=O)c2ccccc2)c2cc(OCCCO)ccc2N1C(=O)c1ccccc1,-0.11,0.232,1.52,-0.266,0.503,0.614,0.746 (inactive),0.684,-0.96,0.323 (inactive),-0.688,-0.271 (inactive),0.103 (inactive),-1.11 (inactive),0.0885 (inactive),0.0859 (inactive),0.31 (inactive),0.676 (inactive),-0.19,-0.309
C=CC[C@]1(C(=O)N2CCOCC2)N=C(c2ccc(OCCCO)cc2)O[C@H]1c1ccccc1CN=[N+]=[N-],0.762,0.399,1.65,-0.0728,-1.62,1.48,0.114 (inactive),-0.977,-0.508,-0.119 (inactive),-0.744,-0.33 (inactive),-0.574 (inactive),0.155 (inactive),-0.497 (inactive),0.301 (inactive),-0.186 (inactive),0.0726 (inactive),-1.03,0.208

# Source: PubChem BioAssay
